Shown are actives, neighbours in structure and some others; about 2.8% of the full set was active somewhere.
POLK inh: qHTS for Inhibitors of Polymerase Kappa; DNA polymerase kappa (Homo sapiens), Q9UBT6; purified Pol kappa, fluorescent DNA synthesis assay, 10 min; Potency, µM (doses to about 107 µM), usual class: inhibitors; 0.53% of 400,000 active; AID 588579, 2011
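Kinetic fluorescence readout at 0 and 10 min followed reaction start with substrate at 50 nM final. Beforehand, enzyme (10 nM Pol kappa) stood 15 min with compound at room temperature; buffer-only wells were negative controls.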
PI5P4Ka inh: qHTS for Inhibitors of phosphatidylinositol 5-phosphate 4-kinase (PI5P4K). PI5P4Kalpha enzyme, ADP-Glo luminescence, 60 min; stronger effect = lower value. Phosphatidylinositol 5-phosphate 4-kinase type-2 alpha (Homo sapiens), P48426. 1.2% of 330,000 active. max response, %; active = max response of -50% or lower; inconclusive = between -30% and -50%; inactive = -30% or higher; note: value at the top dose of about 77 µM
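Compounds were pin-transferred onto PI5P4Kalpha and substrate in HEPES pH 7.4 buffer with EGTA, CHAPS and 5% DMSO. ATP (5 microM final) started the reaction, which ran 60 minutes at room temperature before ADP-Glo detection.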
POLI inh: qHTS for Inhibitors of Polymerase Iota | 1% of 390,000 active | DNA polymerase iota (Homo sapiens), Q9UNA4 | Potency, µM (doses to about 115 µM), actives largely listed as inhibitors | Pol iota fluorescent replication assay, 10 min
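Pol iota at 10 nM preincubated 15 min with compounds at room temperature; reaction started with fluorescent substrate, 50 nM final. Fluorescence read kinetically at 0 and 10 min; buffer-only wells as negative control.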
Pol beta inh: qHTS Assay for Inhibitors of DNA Polymerase Beta | P06746 | Pol beta primer extension/strand displacement, fluorescence kinetic | Potency, µM (series often up to 114 µM), hits mostly inhibitors | 1.3% of 340,000 active | AID 485314, 2010
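Kinetic readout of DNA synthesis with strand displacement by Pol beta. Compound and 10 nM enzyme sit 15 min at room temperature; 50 nM substrate starts the reaction, read immediately and at 10 min.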
WRN inhibitor: qHTS for Inhibitors of WRN Helicase. 0.46% of 360,000 active. WRN helicase unwinding, fluorescent forked duplex, kinetic. Bifunctional 3'-5' exonuclease/ATP-dependent helicase WRN (Homo sapiens), Q14191. Potency, µM (top dose mostly 114 µM), usual class: inhibitors; note: nearly all actives have a fitted effect of over 55% in size
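Enzyme (20 nM final) and test compound sit together 15 min at room temperature before substrate addition. Substrate is a single-forked duplex oligonucleotide (100 nM) labelled with fluorophore and quencher, with 2 mM ATP; helicase unwinding raises red fluorescence, read kinetically.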
Pol eta inh: qHTS for Inhibitors of Polymerase Eta; DNA polymerase eta (Homo sapiens), Q9Y253; recombinant Pol eta, fluorescent DNA replication assay; Potency, µM (doses to about 114 µM), hits mostly inhibitors; 1.2% of 390,000 active; AID 588591, 2011
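Pol eta (10 nM) was preincubated with compounds for 15 min at room temperature, after which fluorescent replication substrate (50 nM final) was added to start the reaction. Fluorescence was read kinetically at 0 and 10 min.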
A number is an active result; 0 = inactive; ? = inconclusive; - = not tested or not shown; ! = not confirmed by another sample; [ ] = dose if it differs, or a comment. Unless noted, calls come from the whole dose curve; as a rule, active = well fitted curve in the direction sought with a large enough effect; inconclusive = small, poorly fitted or top-dose-only effect, or another doubt; inactive = no such curve, though single readings can be large; an effect the other way counts as inactive or inconclusive.

SMILES | POLK inh | PI5P4Ka inh | POLI inh | Pol beta inh | WRN inhibitor | Pol eta inh
O=C(N/N=C/c1ccccn1)c1cc(-c2ccc(Br)s2)[nH]n1 | 0 | 0 | 0 | 10µM | 0 | 0
O=S1(=O)CC(O)C(O)CS1 (stereo unspecified) | - | -69 | - | - | 0 | -
Cc1c(C(=O)Nc2ccc(C(C)C)cc2)sc2nc[nH]c(=O)c12 | 0 | - | 0 | 0 | - | 0
COc1ccc(C2NC(=O)C(C#N)=C(S)N2c2ccccc2)cc1OC (stereo unspecified) | 0 | ? | 0 | 0 | 0 | 0
Cn1c(SCC(=O)Nc2ccc(Br)cn2)nnc1C1CC1 | 0 | 0 | ? | ? | 0 | 79µM
CCOc1ccc(CNC(=O)C2CCN(C(=O)c3ccc(-n4ccc5ccccc54)s3)CC2)cc1 | 0 | - | 89µM | 0 | - | 0
CN(C)c1ccc(/C=C/c2ccnc3ccccc23)cc1Cl | 0 | - | 0 | - | - | -
O=C(Nc1ccc(S(=O)(=O)Nc2nccs2)cc1)c1cccc(N2C(=O)c3ccccc3C2=O)c1 | ? | 0 | 71µM | 0 | 0 | 50µM
O=C(O)CP(=O)(O)O | 0 | 0 | 12.6µM! | 0 | 0 | 0
O=C(CCCN1C(=O)C(=Cc2ccc3c(c2)OCO3)SC1=S)Nc1ccc(C(=O)O)c(O)c1 | - | 0 | - | - | 0 | -
N#Cc1c(SCc2c(Cl)cccc2Cl)nc(N)[nH]c1=S | 0 | -65 | 0 | - | 0 | ?
O=C(NC(NNc1ccc([N+](=O)[O-])cc1)(C(F)(F)F)C(F)(F)F)c1ccc(Cl)cc1 | 0 | -67 | 0 | 0 | 0 | 0
c1ccc2c(c1)nnn2Cn1nnc2ccccc21 | - | 0 | - | - | 0 | 0
CN(CCO)c1nc(N)c2c(N)nc3c(c2c1C#N)CC(=O)N3C1CCCC1 | - | - | - | 0 | - | -
CC1=CSC2=NC(=O)/C(=C/c3cccc(OC(=O)c4ccco4)c3)C(=N)N12 | 0 | 0 | 0 | 0 | 0 | ?
O=C(O)c1ccccc1N/N=C/c1cc(Br)cc(Br)c1O | 0 | ? | ? | ? | 0 | 79.4µM
Cc1cc(-n2c(C)cc(C(=O)CSc3[nH]c(=O)cc(C(F)(F)F)c3C#N)c2C)no1 | 0 | 0 | 0 | - | 0 | 0
COc1ccc(-c2cc(C(=O)N3CCCCCC3)c3ccccc3n2)c(OC)c1 | 0 | ? | 79µM | 22µM | 0 | ?
COC1=CCC2([N+](=O)[O-])CN(CCO)CC1([N+](=O)[O-])C2 (stereo unspecified) | 0 | 0 | 0 | 0.2µM | 0 | 0
COc1ccc(OC)c(NC(=O)[C@H](CSCc2ccccc2)N2Cc3ccccc3C2=O)c1 | 0 | - | 0 | 0 | - | 0
COc1ccc(CC(=O)OCC(=O)Nc2ncc(Cl)c(C)c2Cl)cc1 | 0 | 0 | ? | - | 0 | 20µM
O=C(N/N=C/c1ccc2ccccc2c1)c1ccc(COc2ccc3c(c2)CCC3)o1 | 0 | 0 | 0 | 35µM | ? | 10µM
C=C(NC(=O)C(=C)NC(=O)c1csc(C2=NC3c4csc(n4)C4NC(=O)c5csc(n5)C(C(C)(O)C(C)O)NC(=O)C5CSC(=N5)/C(=C/C)NC(=O)C(C(C)O)NC(=O)c5csc(n5)C3(CC2)NC(=O)C(C)NC(=O)C(=C)NC(=O)C(=C)NC(=O)C(C(C)C)NC2C=Cc3c(C(C)O)cc(nc3C2O)C(=O)OC4C)n1)C(N)=O (stereo unspecified) | 0 | 0 | 22µM | - | ? | ?
CCc1nc2ccc(C(=O)N(CC)CC(=O)Nc3c(F)cccc3F)cc2nc1CC | 0 | 0 | ? | - | 0 | 35µM
CC(/C=C/c1ccco1)=N\NC(=O)c1cccnc1 | ? | - | 39.8µM | ? | ? | ?
SMILES | POLK inh | PI5P4Ka inh | POLI inh | Pol beta inh | WRN inhibitor | Pol eta inh
Cc1cc2oc(C(=O)Nc3ccc(S(=O)(=O)N4CCCCCC4)cc3)cc(=O)c2cc1C | 0 | - | 0 | 0 | - | 0
O=c1nc(/C=C/c2cccn2-c2ccc([N+](=O)[O-])cc2)cc(C(F)(F)F)[nH]1 | 89µM | -69 | 40µM | ? | ? | 45µM
Cc1csc(NC(=O)C2CC(=O)N(c3ccc4c(c3)OCCO4)C2)n1 (stereo unspecified) | 0 | 0 | 0 | - | 0 | 0
COc1ccc2cc3cc(C(=O)NC4CC4)sc3nc2c1 | 0 | 0 | 0 | 79.4µM | 0 | 0
COc1ccc(NC(=O)Cn2nnc3sc4c(c3c2=O)CCCC4)cc1 | 0 | - | 0 | 0 | - | 0
CN(CC(=O)Nc1cccc(F)c1)C(=O)C1CCN(S(=O)(=O)c2ccc3c(c2)OCCO3)CC1 | 0 | 0 | 0 | - | 0 | 0
C/C=C\C=C/C(=O)Nc1cccc(C2=NOC3(C2)C[C@H](C(N)=O)N(C(=O)CC)C3)c1 (stereo partly specified) | 0 | 0 | ? | 0 | 0 | ?
CCOC(=O)N1Cc2cc3ccccc3nc2C1 | - | 0 | - | - | 0 | 0
COCCCNC(=O)CSc1nc(-c2cccc(F)c2)[nH]c1-c1ccccc1 | 0 | - | 0 | 0 | - | 0
O=C(NNC(=O)c1cc2cc3ccccc3nc2s1)c1ccc(F)cc1 | 0 | 0 | ? | 0.316µM | 0 | ?
CC(C)(C)NC(=O)c1ccc2nc(CCc3ccccc3)oc2c1 | 0 | - | 0 | 0 | - | 0
CS(=O)(=O)c1ccc(C(=O)OCC(=O)NC23CC4CC(CC(C4)C2)C3)cc1[N+](=O)[O-] | 0 | 0 | 22µM | 0 | 0 | 16µM
FC(F)(F)c1nnc2ccc(NCn3nnc4ccccc43)nn12 | 0 | 0 | 0 | 0 | 0 | 89µM
CCCOc1ccc(C2C(C(=O)c3ccc(C)o3)=C(O)C(=O)N2Cc2ccco2)cc1OCC (stereo unspecified) | 0 | 0 | 0 | 0 | 0 | 0
Cc1cc(/C=C2\SC(=S)NC2=O)c(C)n1C1CC1 | ? | - | ? | 25.1µM | ? | ?
O=C1c2ccccc2C(c2nnnn2Cc2ccccc2)N1CCCN1CCOCC1 (stereo unspecified) | - | 0 | - | - | 0 | -
CCn1cnnc1SCC(=O)c1c(N)n(C2CC2)c(=O)[nH]c1=O | 0 | 0 | 0 | - | 0 | 0
C=CC(C)(C)c1[nH]c2ccccc2c1C1=C(O)C(=O)C(c2c[nH]c3c(CC=C(C)C)cccc23)=C(O)C1=O | 1.4µM | - | - | - | - | -
COc1cc2c(cc1OC)C(c1ccc(Cl)cc1)N(c1cccc(C#N)c1)C(=O)C2 (stereo unspecified) | 0 | - | 0 | 0 | - | 0
COc1cc(/C=N/NC(=O)COc2ccc([N+](=O)[O-])cc2)ccc1OCC(=O)N1CCOCC1 | 0 | 0 | 0 | 18µM | 0 | 0
CC(C)=C1C(=O)NN(c2ccc(C)c(Cl)c2)C1=O | ? | ? | 79.4µM | ? | 0 | 0
O=C1C=CC(=O)c2c(O)c(Cl)c(Cl)c(O)c21 | 7.08µM | - | - | - | - | -
